LmPK inhibitor: inhibitors of Leishmania mexicana pyruvate kinase | Q27686 | purified LmPK, Kinase-Glo ATP luminescence, 1 h | Potency, µM (top dose mostly 57.5 µM), without a hit: top-dose activity change, negative = inhibition, hits mostly inhibitors | 290,000 tested, 0.37% active | AID 1721; further: on the % scale 0 is the no-effect control and ±100 the full control effect
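Pyruvate kinase activity monitored as ATP production (luciferase luminescence). Conditions: 0.1 nM enzyme, 0.5 mM PEP, 0.1 mM ADP, 1 h, RT; normalized against uninhibited and no-enzyme wells.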
RE007 growth inh: less growth of the S. pombe RE007 Vpr strain; S. pombe RE007 Vpr strain, BacTiter-Glo ATP luminescence, 24 h; Potency, µM (highest dose often 92.2 µM), for inactives: at the top dose activity change, negative = less growth, actives largely listed as inhibitors; 360,000 tested, 0.21% active; AID 651644; active means well fitted falling curve with a large enough effect; inconclusive means small, poorly fitted or top-dose-only effect; inactive means no such curve, though single readings can be large or run the other way; further: on the % scale 0 is the no-effect control and ±100 the full control effect; nearly all actives have a fitted effect of over 50% in size
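Fission yeast RE007 carrying one integrated HIV-1 vpr copy, seeded at OD 0.01 in PMG+AL medium with 23 nL pinned compound. Grown 24 h at 30 degrees; viability read by BacTiter-Glo luminescence after 5 min.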
Sm TGR block: blocks Schistosoma mansoni thioredoxin glutathione reductase; purified TGR, DTNB reduction, TNB absorbance 405 nm; Q962Y6; Potency, µM (doses to about 114 µM), without a hit: at the highest dose activity change, negative = inhibition, usual class: inhibitors; 360,000 tested, 3% active; further: on the % scale 0 is the no-effect control and ±100 the full control effect; nearly all actives have a fitted effect of over 60% in size
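First, TGR (20 nM dispensed) and NADPH were mixed with compound. Second, a 15 min room-temperature incubation followed. Third, further NADPH and then DTNB were added to start the reaction. Finally, TNB absorbance was monitored kinetically.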
TbPYK inhibitor: T. brucei pyruvate kinase inhibition. TbPYK enzyme, Kinase-Glo Plus ATP luminescence, 45 min. Potency, µM (titrated, usually from 76.8 µM), inactives show at the highest dose activity, negative = inhibition, usual class: inhibitors. 410,000 tested, 0.12% active; further: on the % scale 0 is the no-effect control and ±100 the full control effect; nearly all actives have a fitted effect of over 50% in size
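TbPYK + substrate in 50 mM TEA pH 7.2, 100 mM KCl, 10 mM MgCl2, 0.05% BSA, 0.01% Tween-20; cpd pinned; ADP 130 uM final; 45 min RT; Kinase-Glo Plus 10 min; luminescence endpoint.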
Giardia FBPA inh: blocks Giardia fructose-bisphosphate aldolase activity; AID 2451; 290,000 tested, 0.71% active; purified Giardia FBPA; Potency, µM (top dose mostly 59.6 µM), for the others: top-dose activity, negative = inhibition, hits mostly inhibitors; A8B2U2; further: on the % scale 0 is the no-effect control and ±100 the full control effect; nearly all actives have a fitted effect of over 55% in size
Target sequence (A8B2U2 whole entry, looked up): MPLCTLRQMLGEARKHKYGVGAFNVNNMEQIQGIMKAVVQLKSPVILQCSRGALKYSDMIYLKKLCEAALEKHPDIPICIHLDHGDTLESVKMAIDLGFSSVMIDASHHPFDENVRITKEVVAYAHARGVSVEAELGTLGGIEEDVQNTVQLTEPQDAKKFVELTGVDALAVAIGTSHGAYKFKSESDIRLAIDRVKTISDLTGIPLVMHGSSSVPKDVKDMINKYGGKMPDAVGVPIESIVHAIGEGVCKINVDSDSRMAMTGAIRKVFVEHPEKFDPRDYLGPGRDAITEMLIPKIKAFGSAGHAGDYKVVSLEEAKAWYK
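40 nM FBPA preincubated 10 min at RT with compound (up to 57.5 uM final), then substrate plus GAPDH/TPI/NAD/arsenate coupling and diaphorase/resazurin added. Fluorescence read after 20 min at RT, 525/598 nm.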
NS1 inh: inhibitors of influenza NS1 protein function | AID 2326 | 270,000 tested, 0.4% active | Potency, µM (series often up to 46.1 µM), without a hit: top-dose activity, positive = more growth; calls by dose curve; further: actives are rising curves; nearly all actives have a fitted effect of over 50% in size
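Growth recovery, yeast-based: influenza A NS1 expressed in S. cerevisiae causes slow growth, and suppressors are detected by OD600. The parent strain without NS1 is used as positive control.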
* marks the source's active call; other numbers are inactive results; ? = inconclusive; nt = no result shown. Only some compounds are listed: those with a hit (about 3.5% of all), similar ones and a draw of the others. Unless noted, the call rests on the fitted dose curve; in most records, active means well fitted curve in the direction sought with a large enough effect; inconclusive means small, poorly fitted or top-dose-only effect, or another doubt; inactive means no such curve, though single readings can be large; an effect the other way counts as inactive or inconclusive. Potency means the concentration at half of the fitted maximal effect.

SMILES	LmPK inhibitor	RE007 growth inh	Sm TGR block	TbPYK inhibitor	Giardia FBPA inh	NS1 inh
COCCn1c(C)cc(O)c(C(c2ccccc2F)N2CCN(c3ccccc3)CC2)c1=O (stereo not drawn)	nt	nt	4.5µM*	9%	nt	nt
COc1ccc(CNC(=O)c2cnc(N3CCOCC3)c3ccccc23)cc1	nt	nt	0%	-1%	nt	nt
COc1cc(C2Nc3cccc4cccc(c34)N2)cc(OC)c1OC(C)=O	-1%	-25%	8.9µM*	-15%	?	0%
O=C(c1ccc2c3n(nc2c1)-c1ccc(Cl)cc1CO3)N1CCOCC1	16µM*	-3%	1%	-21%	0%	-6%
Cc1c(C(=O)N2CCC(c3nc4ccccc4s3)CC2)oc2ccc(Cl)cc12	nt	nt	0%	1%	nt	nt
CC(=O)Nc1ccc(-c2csc(N/N=C(/C)c3ccccc3)n2)cc1	0%	22%	-21%	-16%	-26%	16%
C(=N\Nc1nc2ccccc2[nH]1)/c1cccs1	14µM*	7%	-17%	-5%	-2%	-99%
Cc1ccc(SCc2[nH]nc3c2C(c2ccco2)C(C#N)=C(N)O3)cc1 (stereo not drawn)	-11%	15%	?	1%	-11%	-37%
O=[N+]([O-])c1cccc(N=Nc2ccc(O)cc2O)c1	nt	-28%	nt	-2%	nt	nt
CC(=O)Nc1sc2c(c1C(c1cccs1)N1CCOCC1)CCCC2 (stereo not drawn)	1%	-1%	22µM*	-13%	-11%	4%
Cc1ccc(NC(=O)NCCOCCn2c(=O)oc3ccccc32)cc1F	nt	nt	9%	-5%	nt	nt
O=C(O)CCC[C@H](O)\C=C/C=C/C=C/[C@H](O)C/C=C\CCCCCO	nt	nt	nt	nt	8%	nt
CCS(=O)(=O)N1CCc2cc(C(=O)Nc3cc(Cl)ccc3C)ccc21	nt	nt	2%	1%	nt	nt
CCCCn1nnc(N(C(=O)c2cccs2)C(=O)c2cccs2)n1	-5%	-27%	4.5µM*	-10%	1%	-43%
CCCNS(=O)(=O)c1ccc(OCC(=O)NCc2ccco2)cc1	-1%	5%	-31%	0%	6%	-30%
CC1CN(C(=O)c2ccc(COc3ccc(C(C)C)cc3)o2)CC(C)O1 (stereo not drawn)	3%	0%	40µM*	-4%	0%	6%
CCc1cc2c(-c3ccccc3)cc(=O)oc2c2c1OCN(Cc1ccc(F)cc1)C2	nt	nt	1%	-4%	nt	nt
COc1ccccc1NC(=O)c1c(C)cc(C)nc1SCC(=O)Nc1ccc(C)cc1	nt	nt	-3%	-2%	nt	nt
Cc1ccc(-c2cc(C(=O)NCC(c3ccccc3)N(C)C)c3ccccc3n2)o1 (stereo not drawn)	nt	-14%	nt	2%	nt	nt
Cc1ccc(NC(=O)c2ccc(Cl)c(N3C(=O)C=CC3=O)c2)cc1	10%	?	0.56µM*	?	-29%	-192%
COc1ccc(-n2c(=O)c3c(c4cc(OC)ccc4n3C)n(CC(=O)N3CCCC3)c2=O)cc1	nt	nt	-9%	5%	nt	nt
Cc1ccc(C)c(N2CCN(c3nc4ccccc4c4nc(CCn5nc(C)cc5C)nn34)CC2)c1	nt	nt	-1%	-4%	nt	nt
CCC(=O)N1CCc2cc(S(=O)(=O)NC(CC(C)C)C(=O)Nc3ccc(CC)cc3)ccc21 (stereo not drawn)	nt	nt	3%	-3%	nt	nt
O=C1/C(=C/C=C/c2ccccc2)Oc2c1ccc(O)c2CN1CCN(CCO)CC1	-6%	-18%	40µM*	1%	-8%	19%
O=C1C=C(c2ccccc2)C(=O)N1Nc1ccccc1	0%	?	14µM*	?	-7%	-226%
SMILES	LmPK inhibitor	RE007 growth inh	Sm TGR block	TbPYK inhibitor	Giardia FBPA inh	NS1 inh
O=[N+]([O-])c1ccc(-[n+]2ccc3ccccc3c2)c([N+](=O)[O-])c1	nt	-16%	1.8µM*	-5%	nt	nt
O=C(CCC(=O)c1cccs1)NNC(=O)c1ccccc1O	nt	8%	11µM*	-10%	nt	nt
Cc1ccc(CN(Cc2cccn2-c2nnc(N3CCCC3=O)s2)C(=O)Nc2ccccc2Cl)cc1	nt	nt	-5%	-3%	nt	nt
O=C1ON=C(c2ccc(Cl)cc2)/C1=C/c1ccc(O)cc1	6%	-27%	22µM*	?	-12%	?
Cc1ncc(CN2CCCC(C(=O)Nc3ccc(-c4ccco4)cc3)C2)cn1 (stereo not drawn)	-11%	-6%	45µM*	-9%	nt	10%
COc1cccc(-c2noc(CCCC(=O)NCc3ccco3)n2)c1	nt	nt	45µM*	-2%	nt	nt
COc1cccc(CN2CCN(C3CCN(c4ccccc4F)CC3)CC2CCO)c1 (stereo not drawn)	7%	-18%	22µM*	-7%	1%	1%
COc1ccc(N2CC(NC(=O)CCc3ccccc3)CC2=O)cc1OC (stereo not drawn)	nt	nt	6%	-9%	nt	nt
NC(=O)C1CCCNC1 (stereo not drawn)	-5%	0%	28µM*	2%	7%	0%
O=C(CNC(=O)/C=C/c1ccco1)N=Nc1c(O)[nH]c2ccccc12	12%	-4%	7.1µM*	1%	-19%	1%
O=C(/C=C/c1ccco1)N(Cc1ccccc1)C1CCS(=O)(=O)C1 (stereo not drawn)	1%	-13%	3.2µM*	0%	-1%	6%
CC(C)C[C@H](NC(=O)CNC(=O)[C@H](C)NC(=O)[C@H](CC(C)C)NC(=O)[C@H](CCCNC(=N)N)NC(=O)[C@H](Cc1cnc[nH]1)NC(=O)[C@@H](NC(=O)[C@@H](NC(=O)[C@@H]1CSSC[C@H](NC(=O)[C@@H](N)CO)C(=O)N[C@@H](CC(N)=O)C(=O)N[C@@H]([C@@H](C)O)C(=O)N[C@@H](C)C(=O)N[C@@H]([C@@H](C)O)C(=O)N1)C(C)C)[C@@H](C)O)C(=O)N[C@@H](CC(C)C)C(=O)N[C@@H](CO)C(=O)N[C@@H](CCCNC(=N)N)C(=O)N[C@@H](CO)C(=O)NCC(=O)NCC(=O)N[C@H](C(=O)N[C@H](C(=O)N[C@@H](CCCCN)C(=O)N[C@@H](CC(=O)O)C(=O)N[C@@H](CC(N)=O)C(=O)N[C@@H](Cc1ccccc1)C(=O)N[C@H](C(=O)N1CCC[C@H]1C(=O)N[C@H](C(=O)N[C@@H](CC(N)=O)C(=O)N[C@H](C(=O)NCC(=O)N[C@@H](CO)C(=O)N[C@@H](CCCCN)C(=O)N[C@@H](C)C(=O)N[C@@H](Cc1ccccc1)C(N)=O)C(C)C)[C@@H](C)O)C(C)C)C(C)C)C(C)C	nt	nt	nt	nt	-3%	nt
O=C1CC(=O)Nc2cc(S(=O)(=O)N3CCN(c4ccc([N+](=O)[O-])cc4)CC3)ccc2N1	11%	-8%	11µM*	9%	16%	-4%
COc1ccc(/C=C/C2=CCN(C)CC2)cc1	0%	4%	32µM*	3%	-17%	1%
COc1ccc(OC)c(-c2csc(N(Cc3ccco3)C(=O)c3cccs3)n2)c1	-3%	-14%	-22%	5%	-6%	-9%
N#Cc1c(NC(=O)CSc2nnc(-c3ccco3)n2-c2ccccc2)sc2c1CCC2	1%	10%	56µM*	-4%	0%	5%
Cc1ccc([N+](=O)[O-])cc1S(=O)(=O)N1CCn2cccc2C1c1ccccc1 (stereo not drawn)	nt	nt	4%	2%	nt	nt
CC(=O)c1sc(NS(=O)(=O)c2ccc(C)cc2)nc1C	-6%	11%	-1%	2%	27%	nt
CCCCc1ccc(NC(=O)C2(C)Cc3ccccc3C(=O)O2)cc1 (stereo not drawn)	nt	nt	0%	-1%	nt	nt
Cc1ccc(C)c(Cn2c(=O)cc(C(F)(F)F)c3c(C)nn(C)c32)c1	nt	nt	-1%	6%	nt	nt
COc1ccc(OC)c(/C=N/N=C2\SCC(=O)N2Cc2ccco2)c1	1%	nt	-16%	-12%	1%	6%
CCC(=O)Nc1ccc(CC)cc1-c1nc2ccccc2n(CC(=O)Nc2ccccc2C)c1=O	nt	nt	1%	-8%	nt	nt
